# In all, about 25,000 sequences were measured (“ln(normalized median fluorescence intensity)”: median about 6.7, highest 2% from about 10 on). The full list was thinned out, with the highest values kept by preference.
# Test system: PfHDP1 homeodomain (GST-tagged)
# Test: gcPBM binding intensity (ln(normalized median fluorescence intensity)); higher = stronger DNA binding
# Procedure, shortened: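 Plasmodium falciparum DNA-binding domains carrying a GST tag were expressed in E. coli and applied for 1 h, at about 25 μg on average, to an Agilent 4 × 180k array. The array held primer-extended double-stranded 36-bp intergenic genomic probes together with negative controls, and binding took place in 1× PBS with 1% milk, 0.2 mg/ml BSA, 0.5% salmon testes DNA and 0.03% Triton X-100. An Alexa488 anti-GST antibody detected bound protein, and the array was scanned at 488 nm. Binding intensity is taken as the highest Masliner-normalised natural-log median intensity across replicate spots of either probe orientation.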
row,Sequence,gcPBM binding intensity (ln)
1,AACAACAACTAATATGCACACATTTAAAAACAAAAT [CACACA_site2440],9.7
2,ATGAAACAGTAACATTGTACTTTTACAAAAAAATAA [XGTACX_site806],6.25
3,TACTTATTTGATTGGGTGCATATATATAGTATGTAT [GTGCAC_site9845],9.2
4,TAATTTTTCCTTTTTGCACACATTAACGTCGACGAA [CACACA_site4025],10.8
5,TATATGCCTATAAGAAGTACTGTGTAATGTAATATA [XGTACX_site8089],6.67
6,TATAAATTTGTTGTTGCATGCAGTATACCAAAAAAA [TGCATGCA_site445],7.18
7,TATGTACACCCATATACACACCTCTATAATATATAT [CACACA_site4563],7.13
8,GATAATGAATGATGCACACTAAAAATATTCTACAAC [CACACA_site3622],8.94
9,CCATTTTAAATATGCACACAGATGCACTAACCCATT [CACACA_site1883],9.9
10,AAATATAAAGTGCACACACACAAAAAAAGAAAAAAA [CACACA_site6452],8.92
11,TTTTTTTCTAATTATGCACACATATCAAAATATTCA [CACACA_site8886],10.2
12,TTTATAAAATTTATTGCACACAATTATTTTATAATT [CACACA_site2489],9.98
13,AGTGGGATTTTTAATTGTACATAAATAATATCATAA [XGTACX_site4163],6.56
14,ATATTATATAAATACACACACACATGCATGCACATA [CACACA_site4236],10.3
15,TTTCGTAATATGCGTGTGCACAATGAGTCCATATCT,10.9
16,TTTTGAAACATATGATGTACACGAACATTTAAAAAA [XGTACX_site474],6.6
17,TTTTTTCATATAAATACATGCACACAAAAATATCAA [TGCATGCA_site602],8.53
18,GCTTGTACATTTTTAAAAAATGACTTCGAAAGGAAT [CACACA_negctrl_site453],7.01
19,GATAGACACGTGCACACATGCAATACTTTATTCAGT [TGCATGCA_site778],10
20,TTATAATATATATACAGTACATATATAAAATAATAT [XGTACX_site5917],6.5
21,TTTTTGTTACCTATTGTGCACTTCATATAAATTAAA,10.9

row,Sequence,gcPBM binding intensity (ln)
1,TGTTTGCTTATGTGTTAAATATATATATATATATAT [TGCATGCA_negctrl_site218],9.25
2,ATATATGTAATAAATAGTACACACACACATATATAT [XGTACX_site2817],7.35
3,TAGATAAAATGAACATGTACTCATCTTAATATATAT [XGTACX_site34],6.23
4,TAAATTAAAAAAAAAAACAAAAAAAAAGCAACAAAA [CACACA_negctrl_site1318],6.62
5,TATATATATATATATATATATATATATATAATATTA [XGTACX_negctrl_site558],9.37
6,AAAGGATTTATACTAGTGCAAAAATATAAAAATATA,9.12
7,CCCACATAAAAAAATAAACACACATATGTATATATA [CACACA_site9040],7.07
8,AAAAAAAAAAAACACACACACACATACACATACATA [CACACA_site2858],6.83
9,TATATATATATATATGTGCACTGAAAGAATTATACA [GTGCAC_site9586],9.76
10,TAATTATTACACGGTATTATATATAATATGTTAAAA [GTGCAC_negctrl_site134],6.6
11,TAATAAATAAAAACATGTACATATATACATATATGT [XGTACX_site485],6.35
12,ATATTTAAATTTTGCACACGCATATGAAATTAGGAC [CACACA_site1035],10.5
13,TTAAGATATGTATATCGTACATGACATTAAAAATTT [XGTACX_site3352],6.02
14,GAAATTAAAAAATTTATGCACACTTTAAAAAAAAAA [CACACA_site3769],9.28
15,TTTTTTATTTATTGTTATACATCTTACTACTTATAA [GTGCAC_negctrl_site381],6.63
16,TTTAGTTCATACTATGCACACTACGTATATTTTTAA [CACACA_site5484],8.95
17,TTTTTCTTAAAAAATTGTACACATATATATATATAT [XGTACX_site542],9.21
18,TATTTTATATTTTATGCACACTTATAAGAAATATGT [CACACA_site5647],9.42
19,TTTATTAATAGACACACACACACACGCAAAATAAAA [CACACA_site6255],7.16
20,ATAAACATGGAAATGTATTAAAAGCAAGTATATAAA [XGTACX_negctrl_site516],6.66

# Source: the supplement of paper PMC11417369
